In PubChem BioAssay AID1851 (National Center for Advancing Translational Sciences (NCATS), 2009) one finds activity, negative = inhibition and AC50 data, which are given here for 97 compounds.

Structures are written as SMILES. The campaign covered roughly 16,000 compounds. About 5,100 (32%) were called active. Roughly 25% stayed inconclusive and do not appear here. The list shows a part of the results. Values without a mark were called inactive. The call rests on the fitted dose curve; in most records, active means well fitted curve in the direction sought with a large enough effect; inconclusive means small, poorly fitted or top-dose-only effect, or effect the other way; inactive means no such curve, though single readings can be large or run the other way.

The AC50 is the midpoint of the concentration-response curve, whichever way the signal moves.
On the % scale 0 is the no-effect control and ±100 the full control effect.

The target of the assay is Cytochrome P450 3A4 (Homo sapiens) (UniProt P08684). Nature of the assay: Cytochrome panel assay with activity outcomes. The following applies: recombinant CYP, pro-luciferin dealkylation, luminescence, p450-cyp3a4; series mostly up to 57.1 µM.
Chain of Cytochrome P450 3A4 (Homo sapiens) (P08684 whole entry, looked up): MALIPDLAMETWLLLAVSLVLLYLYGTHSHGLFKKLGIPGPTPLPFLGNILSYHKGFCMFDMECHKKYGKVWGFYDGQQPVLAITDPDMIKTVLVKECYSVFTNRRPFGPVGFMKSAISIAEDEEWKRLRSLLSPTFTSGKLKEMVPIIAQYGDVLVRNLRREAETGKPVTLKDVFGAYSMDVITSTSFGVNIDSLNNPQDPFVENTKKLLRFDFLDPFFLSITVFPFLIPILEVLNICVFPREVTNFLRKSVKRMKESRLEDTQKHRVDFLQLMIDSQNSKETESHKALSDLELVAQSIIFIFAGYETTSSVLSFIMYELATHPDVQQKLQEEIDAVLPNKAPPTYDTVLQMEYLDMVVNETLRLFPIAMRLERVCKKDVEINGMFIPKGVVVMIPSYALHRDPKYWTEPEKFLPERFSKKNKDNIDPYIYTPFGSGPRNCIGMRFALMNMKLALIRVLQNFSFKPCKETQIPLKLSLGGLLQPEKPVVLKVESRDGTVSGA
With `CN(C)CCNc1nc2c(c(=O)n(C)c(=O)n2C)n1C`, the activity, negative = inhibition is -5.65% [at 11.4 µM].
For `Cc1ccc(NC(=O)c2ccccc2C(=O)O)cc1C`, the activity, negative = inhibition is -9.2% [at 11.4 µM].
Consider `COc1ccc(C(=O)NCC(=O)OCc2cccc(Br)c2)cc1`, for which the AC50 is 7.94 µM (active).
As for `COC(=O)C/C=C\[C@@H](C)[C@@H](/C=N\OC[C@@H]1O[C@H](c2ccccc2)C=C[C@@H]1Oc1ccc(OC)cc1)NS(=O)(=O)c1ccc(C)cc1`, the AC50 is 5.01 µM (active).
As to `O=C(CSc1nnc2c3ccccc3c3ccccc3c2n1)Nc1ccccc1`, the activity, negative = inhibition was 1.75% [at 2.29 µM].
In the case of `CC(=O)C1=C(NC(=O)c2ccc(F)cc2)CC2C1C2(C)C` (configuration not stated), the activity, negative = inhibition is 10% [at 2.29 µM].
In the case of `N#Cc1c(-c2ccc3c(c2)OCO3)ccn2nc(-c3cccc(C(F)(F)F)c3)nc12`, the AC50 result was “inactive”.
On the same count and under the same terms, in the case of `CC(=O)N(C[C@@H](C)C(=O)O)c1c(I)cc(I)c(N)c1I` it was “inactive”; in that of `COCCNC(=O)CCCCCn1c(=S)[nH]c2ccccc2c1=O`, 8.91 µM (active).
For `Cc1ccc(NS(=O)(=O)c2cc(C(=O)N3CCc4ccccc4C3)ccc2Cl)cc1`, the AC50 is 1.26 µM (active).
As for `CC(C)(C)c1ccc(O)c(CN(Cc2cc(C(C)(C)C)ccc2O)C2CCCCC2)c1`, the activity, negative = inhibition was -3.22% [at 11.4 µM].
Take `CC1(C)Cc2c(sc3nc(SCC(=O)NCc4ccccc4)n(-c4ccccc4)c(=O)c23)CS1`: the AC50 is 3.55 µM (active).
As for `CC(=O)c1sc(N)c(C(=O)OC(C)C)c1C`, the AC50 entry is “inactive”.
On the same count and under the same terms, the same measure for `Cc1cnc(CNc2ncncc2-c2ccccc2CN(C)C)cn1`: 3.16 µM (active); for `CCCCN1C(=O)CC(Sc2ccccc2C(=O)O)C1=O` (configuration not stated): “inactive”.
On the same count and under the same terms, the same measure for `COc1cccc(C(=O)Nc2ccc(-c3nnc(-c4ccco4)o3)cc2)c1`: 4.47 µM (active); for `O=C(Nc1cccn2ncnc12)c1ccc(Cl)cc1Cl`: “inactive”.
`Nc1nc(Br)c2c(F)cccc2c1-c1ccc(Cl)cc1`: the AC50 was 20 µM (active).
On the same count and under the same terms, the same measure for `O=C(O)Cc1nn(Cc2ccc(Br)cc2F)c(=O)c2ccccc12`: “inactive”.
Same read-out and setting: in the case of `COc1ccc(-n2c(=O)c(-c3cn(C)c4ccccc34)nc3cncnc32)cc1` it was 20 µM (active); in that of `COCCN1CN=C(Nc2nc3ccccc3o2)NC1`, “inactive”.
On the same count and under the same terms, the same measure for `O=C(Cc1ccc(-n2c(=O)[nH]c3ccccc3c2=O)cc1)N1CCN(c2cccc(Cl)c2)CC1`: 3.16 µM (active); for `CC(=O)Oc1ccccc1C(=O)Oc1ccccc1C(=O)O`: “inactive”; for `Cc1nc2c(C(=O)NCc3ccc4c(c3)OCO4)c[nH]n2c(=O)c1Cc1ccccc1F`: 2.24 µM (active).
In the case of `COc1cc(C)nc(N2CCCC(C(=O)Nc3cc(Cl)ccc3OC)C2)n1` (configuration not stated), the AC50 was 7.08 µM (active).
Regarding `CCN(CC)c1ccc(N2C(=O)/C(=C\c3cccnc3)SC2=S)cc1`, the activity, negative = inhibition is -14.7% [at 2.29 µM].
As to `CS(=O)(=O)Nc1cccc(-c2ccc3ncnc(NC4CCNCC4)c3c2)c1`, the AC50 entry is “inactive”.
For `Cc1cc(OC(=O)c2ccccc2Br)cc(=O)n1C`, the activity, negative = inhibition was -13.2% [at 11.4 µM].
For `COc1ccc(OC)c(NC(=O)CC(Cc2ccccc2OC)C(=O)O)c1` (configuration not stated), the AC50 entry was “inactive”.
On to `CCCCCCCCCCCCCCSCC(=O)O`, for which the AC50 entry is “inactive”.
For the compound `O=C(O)C[n+]1ccccc1`, the activity, negative = inhibition is -14.8% [at 11.4 µM].
For the compound `CCCCNC(=O)CSc1nc2cc(OC)c(OC)cc2c(=O)n1Cc1ccc(OC)cc1`, the AC50 is 2.82 µM (active).
Consider `CCCc1nnc(NC(=O)CN2C(=O)C3C4C=CC(C4)C3C2=O)s1` (configuration not stated), for which the AC50 is 12.6 µM (active).
The same measure, in the same setting: in the case of `COCCNc1ncnc2ccc(-c3ccccc3OC)cc12` it was 15.8 µM (active).
Take `O=C(Nc1ccccc1Cl)c1ccn[nH]1`: the AC50 result was “inactive”.
Same read-out and setting: in the case of `CCCCOc1ccc(C(=O)N/C(=C\c2cccc([N+](=O)[O-])c2)C(=O)OCCC)cc1` it was 1 µM (active).
On the same count and under the same terms, the same measure for `O=C(Nc1ccc(C(=O)Nc2ccc(C(=O)Nc3ccc(S(=O)(=O)O)c4cc(S(=O)(=O)O)cc(S(=O)(=O)O)c34)cc2)cc1)Nc1ccc(C(=O)Nc2ccc(C(=O)Nc3ccc(S(=O)(=O)O)c4cc(S(=O)(=O)O)cc(S(=O)(=O)O)c34)cc2)cc1`: “inactive”.
Same read-out and setting: in the case of `COc1ccc(CNC(=O)Nc2cccs2)cc1OC` it was 22.4 µM (active).
As for `CCc1c2c(nc3c(C(C)C)cccc13)-c1cccc(=O)n1C2`, the AC50 was 15.8 µM (active).
Take `O=C(c1ccccc1)c1ccc(OCCn2cnc3ccccc3c2=O)cc1`: the activity, negative = inhibition is 26.6% [at 2.29 µM].
`Cc1ccccc1C(=O)Nc1ccc(C(=O)NNC(=O)CCCOc2ccc(Cl)cc2Cl)cc1`: the activity, negative = inhibition was -18.9% [at 2.29 µM].
The same measure, in the same setting: in the case of `Cc1ccc(S(=O)(=O)N[C@H](C(=O)O)C(C)C)cc1` it was -11.9% [at 11.4 µM].
`O=C(NCc1ccc(Cl)cc1)c1ccc(Cl)cc1[N+](=O)[O-]`: the AC50 is 12.6 µM (active).
The same measure, in the same setting: in the case of `COc1ccc(O[C@H]2C=C[C@@H](c3ccccc3)O[C@H]2CO/N=C2/[C@H]3O[C@@H]3[C@@H](O)[C@H]3[C@H]2CCn2c(=O)n(-c4ccccc4)c(=O)n23)cc1` it was 3.16 µM (active); in that of `COc1ccc(COC(=O)N/N=C2/C[C@@H](O)[C@@H](O)[C@@H]3[C@@H]4C(=O)N(c5cccc(Oc6ccccc6)c5)C(=O)[C@H]4CC[C@H]23)cc1`, 3.16 µM (active).
The same measure, in the same setting: the same measure for `C[C@@]12CC[C@@H]3c4ccc(O)cc4CC[C@H]3[C@H]1C[C@@H](O)[C@H]2O`: “inactive”.
Same read-out and setting: the same measure for `CCOc1ccc(C(=O)NC(=S)N(Cc2ccccc2)Cc2ccccc2)cc1`: 10 µM (active).
With `COc1ccc(OC[C@@H](CO)OC)cc1`, the activity, negative = inhibition is -12.9% [at 11.4 µM].
Turning to `CCCCSCc1nc2nc(Cl)c(Cl)nc2[nH]1`, the activity, negative = inhibition is -27.9% [at 11.4 µM].
For `Cc1noc(C)c1-c1cncnc1N1CCN(C)CC1`, the AC50 is 12.6 µM (active).
On the same count and under the same terms, in the case of `Cc1[nH]c2ccccc2c1C(c1ccccn1)N1CCC(C)CC1` (configuration not stated) it was 2.24 µM (active).
Same read-out and setting: in the case of `CC1=C(C(=O)Nc2cccnc2)C(c2cccnc2)n2nc(-c3cccs3)nc2N1` (configuration not stated) it was 14.1 µM (active); in that of `COc1ccc(-c2noc(CCCC(=O)NCCc3ccccc3)n2)cc1OC`, 11.2 µM (active).
For `Cc1ccc(C(CC(=O)c2ccco2)SCCO)cc1` (configuration not stated), the AC50 result is “inactive”.
Same read-out and setting: the same measure for `COC(=O)[C@@]1(Cc2ccc(OC)cc2)[C@H]2c3cc(C(=O)N4CCCC4)n(Cc4nc5ccccc5[nH]4)c3C[C@H]2CN1C(=O)c1ccccc1`: 2 µM (active).
Still for that read-out and setting: in the case of `c1ccc2c(Nc3ccncc3)nc(-c3ccoc3)nc2c1` it was 1.26 µM (active); in that of `C[C@H](N[C@@H](C)COc1ccccc1)[C@H](O)c1ccc(O)cc1`, “inactive”.
Still for that read-out and setting: the same measure for `CN(c1ccccc1)c1nc(-n2ccnc2)nc(-n2ccnc2)n1`: 0.891 µM (active).
In the case of `CC(=O)N1CC(=O)N(OCc2ccccc2)C1c1ccc(Cl)cc1Cl` (configuration not stated), the AC50 is 10 µM (active).
`CC(C)(C)C(=O)OCc1cn(-c2ccc(Cl)cc2)nn1`: the AC50 entry was “inactive”.
Consider `Cc1cc(C)cc(N(C(=O)C2CCCC2)C2C=CS(=O)(=O)C2)c1` (configuration not stated), for which the activity, negative = inhibition was -15.4% [at 2.29 µM].
For the compound `O=C(c1ccco1)N1CCC2(CCN(Cc3ccncc3)CC2)CC1`, the AC50 was 12.6 µM (active).
The same measure, in the same setting: in the case of `CCOC(=O)c1c(NC(=O)/C=C/c2ccc3c(c2)OCO3)sc(C)c1CC` it was 5.01 µM (active); in that of `CCC1(C)Cc2c(sc3nnn(CC(=O)Nc4cccc5ccccc45)c(=O)c23)CO1` (configuration not stated), 10 µM (active).
As to `Cc1ccc(Nc2nc(-c3sc(NC(=O)c4ccc([N+](=O)[O-])cc4)nc3C)cs2)cc1`, the AC50 was 10 µM (active).
Consider `Nc1ccc(S(=O)(=O)NCc2nccs2)cc1`, for which the activity, negative = inhibition was -10.4% [at 11.4 µM].
For the compound `CC1=NN(c2ccccc2)C(=O)/C1=C\c1c(C)[nH]n(-c2ccccc2)c1=O`, the AC50 entry was “inactive”.
For `CCOC(=O)c1cccc(C(=O)OCC)n1`, the AC50 entry was “inactive”.
Still for that read-out and setting: the same measure for `COc1ccc(-c2cc(C(F)(F)F)nc(N3CCN(C)CC3)n2)cc1OC`: “inactive”.
For the compound `CN1c2ccccc2Oc2c(c(=O)n(C)c(=O)n2C)C1c1cccc([N+](=O)[O-])c1` (configuration not stated), the AC50 was 15.8 µM (active).
As to `O=C1CCCC=C1[C@@H](O)C1CCCCC1`, the activity, negative = inhibition was -18.7% [at 11.4 µM].
`CN(Cc1ccccc1)S(=O)(=O)c1ccc(OCC(=O)N2CCOCC2)cc1`: the AC50 result is “inactive”.
Regarding `CC(Oc1ccccc1)c1ccnn1S(=O)(=O)c1ccccc1` (configuration not stated), the activity, negative = inhibition was -13.1% [at 11.4 µM].
On the same count and under the same terms, the same measure for `COCC(=O)Nc1c(I)c(C(=O)NC[C@@H](O)CO)c(I)c(C(=O)N(C)C[C@@H](O)CO)c1I`: -14.3% [at 25.6 µM].
As to `CN1CCN(c2nc(-c3ccccc3)cc(C(F)(F)F)n2)CC1`, the AC50 entry was “inactive”.
In the case of `CCOCCCN1C(=O)CN(C2CCCCCC2)C(=O)C1c1ccc(OC)cc1` (configuration not stated), the AC50 was 12.6 µM (active).
Regarding `CCOC(=O)C1CCCN(C(=O)CCCOc2cc(=O)n(C)c3ccccc23)C1` (configuration not stated), the AC50 is 3.98 µM (active).
Same read-out and setting: the same measure for `Cc1ccc(C(=O)N/N=C/c2cc(C)n(-c3ccc(Br)cc3)c2C)cc1[N+](=O)[O-]`: “inactive”; for `COc1ccccc1-c1ccc2ncnc(NCc3ccccc3)c2c1`: 12.6 µM (active).
`Clc1ccc(/C=N/Nc2nnc(-c3ncc[nH]3)c3ccccc23)cc1`: the AC50 was 15.8 µM (active).
Regarding `CCS(=O)(=O)N1CCC[C@H]2CN3CCc4cc(OC)ccc4[C@@H]3C[C@@H]21`, the AC50 is 5.01 µM (active).
`CN1CCN(c2nc3c(c(=O)n(C)c(=O)n3C)n2C)CC1`: the activity, negative = inhibition is 0.305% [at 11.4 µM].
Still for that read-out and setting: in the case of `O=C(O)CC1(C(=O)O)CCCCC1` it was -15.2% [at 11.4 µM].
Consider `C[N+](C)(C)/N=C\c1ccc(O)c(O)c1`, for which the activity, negative = inhibition is -21.1% [at 11.4 µM].
On to `O=C(COc1cccc2ccccc12)N1c2ccccc2CCc2ccccc21`, for which the concentration at half-maximal activity (AC50) is 7.94 µM (active).
`CCCCOc1ccc(CNn2c(C)nc3ccccc3c2=O)cc1`: the AC50 is 1.58 µM (active).
`Cc1cc(NC(=S)Nc2ccccc2)ccc1Br`: the AC50 is 20 µM (active).
Same read-out and setting: the same measure for `N#Cc1c(-c2ccccc2)nc(-c2ccccc2)[nH]c1=O`: “inactive”; for `COC(=O)c1ccccc1NC(=O)c1ccc(F)cc1`: “inactive”; for `CC(NC(=O)c1ccc(Cn2cc([N+](=O)[O-])cn2)o1)c1ccccc1` (configuration not stated): 25.1 µM (active).
On the same count and under the same terms, in the case of `O=C(/C=C\NCC(=O)c1ccccc1)c1ccccc1` it was 15.8 µM (active).
On to `Cc1ccc(-c2nn3c(C)nnc3c3ccccc23)cc1S(=O)(=O)NCc1ccccc1`, for which the AC50 entry is “inactive”.
In the case of `CCOC(=O)c1cnn(CCOC(=O)C(C)(C)C)c1NC(=O)C(C)(C)C`, the AC50 is 12.6 µM (active).
Still for that read-out and setting: the same measure for `CC(C)CN1CC2(CCN(C(=O)c3cccc(F)c3)CC2)C1`: “inactive”.
For the compound `O=[N+]([O-])c1nccn1C[C@H](O)CN1CCCCC1`, the activity, negative = inhibition was -20.2% [at 11.4 µM].
Regarding `CN(C)CCNCCN`, the activity, negative = inhibition is -3.91% [at 11.4 µM].
As for `O[C@H](CCCN1CCN(c2ncc(F)cn2)CC1)c1ccc(F)cc1`, the AC50 result was “inactive”.
